High-throughput results (PubChem BioAssay)
Compounds with a hit are over-represented: about 3% of the library has one in this group of screens.
EBV LMP1 NFkB: inhibitors of Epstein-Barr LMP1-induced NF-kappaB reporter. LMP1-induced NF-kappaB luciferase reporter cells, luminescence. 350,000 compounds, 0.69% hits. inhibition, % at 12.5 µM; in the data active = inhibition above about 41%;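 also: 0% = neutral control wells and 100% = reference inhibitor control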
TROY NFkB inh: TROY signaling inhibition. AID 1347056. 360,000 compounds, 0.98% hits. inhibition, % at 10 µM. Q293 LMP1-TROYcd NF-kB luciferase reporter, 4 h;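 active = compounds whose plate-normalised and pattern-corrected inhibition of the luciferase reporter signal at the single screening dose is 50% or more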
TWEAK Fn14 block: TWEAK-Fn14 signaling inhibition; 360,000 compounds, 2% hits; inhibition, % at 10 µM; TWEAK-stimulated Fn14 reporter cells, luciferase luminescence, 8 h; in the data active = inhibition above about 50%
MITF TRPM1 inh: reduces MITF-dependent TRPM1 promoter luciferase signal | SK-MEL-5 TRPM1 promoter luciferase, 24 h | inhibition, % at 12.5 µM | 330,000 compounds, 0.83% hits;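 active = mean inhibition across replicates of 60% or more, whatever share of single replicates reaches that level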
LGR2 antag: Drosophila LGR2 receptor signaling inhibition. 380,000 compounds, 0.35% hits. AID 720647. HEK293 LGR2, CRE-luciferase, bursicon-stimulated, 4 h. inhibition, % at 9.99 µM;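 active = drop in luminescence signal, shown as inhibition above about 50% in the replicate tests, limit read from the data, passing the limit was not always enough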;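 also: agonist challenge used bursicon conditioned medium at about half maximal strength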
MITF act: MITF TRPM1 promoter activation in melanoma cells; activation, % at 12.5 µM; SK-MEL-5 TRPM1-promoter luciferase, 24 h; % of positive control, neutral wells = 0; AID 588334; 300,000 compounds, 0.75% hits;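 active = mean activation of at least 80% with every replicate also reaching 80%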;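 also: 0% = neutral control wells and 100% = parthenolide positive control wells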
An asterisk follows results filed as active; nt = not tested or not shown.

SMILES	EBV LMP1 NFkB	TROY NFkB inh	TWEAK Fn14 block	MITF TRPM1 inh	LGR2 antag	MITF act
CCC(=O)Nc1ccc2c(c1)C(=O)N(C)[C@@H]1CC[C@@H](CC(=O)NCCc3ccncc3)O[C@@H]1CO2	nt	nt	nt	nt	7.0	nt
Cc1cc(/C=C\c2ccc3cc(N(C)C)ccc3[n+]2C)c(C)n1-c1ccccc1	52.2*	0.5	44.5	100.8*	nt	-99.8
CNC[C@@H](Cc1ccccc1)NC[C@@H](CC1CCCCC1)NCCCc1ccccc1	-40.5	36.9	-63.6	98.5*	102.3*	-97.9
O=C(C[C@@H]1C=C[C@@H](NC(=O)NC2CCCCC2)[C@@H](CO)O1)NCc1ccccc1	nt	nt	nt	nt	-15.1	nt
C[C@@H]1CN([C@H](C)CO)C(=O)c2cc(C#CC3CCCCC3)cnc2O[C@H]1CN(C)S(C)(=O)=O	nt	nt	nt	nt	0.8	nt
Cc1cc(C)c(O)c(-c2n[nH]c3c2C(c2cccc(O)c2)N(Cc2ccco2)C3=O)c1 (centres undefined)	-5.8	60.1*	16.8	14.0	-3.1	-13.9
O=C(NC(=S)Nc1ccc(CN2CCOCC2)cc1)c1ccc([N+](=O)[O-])cc1	-0.6	3.5	5.3	-6.6	9.0	-0.1
Cc1cccc(N2CCN(C(=O)c3cccc(N4CCCC4=O)c3)CC2)c1C	5.4	7.7	12.5	-4.4	1.2	4.4
O=C(C1CCCCC1)N1CCN=C1SCc1cccc([N+](=O)[O-])c1	10.6	26.1	53.6*	9.9	45.1	-5.1
NCC[C@H]1CC[C@H](NC(=O)NC2CCCCC2)[C@H](CO)O1	nt	nt	nt	nt	-25.2	nt
Cc1cccc(Nc2ccncc2S(N)(=O)=O)c1	nt	12.0	69.5*	nt	-6.1	nt
CC(C)Cn1c(N)c(S(=O)(=O)c2cccs2)c2nc3ccccc3nc21	-0.8	67.2*	40.9	-4.1	nt	5.9
Cc1cccc(/C=C2\CCC(=C3SCCCS3)C2=O)c1	48.1*	nt	75.3*	33.1	nt	-33.9
O=C(C[C@@H]1C[C@H]2c3cc(NC(=O)C4CCC4)ccc3O[C@H]2[C@@H](CO)O1)NCc1cc(F)ccc1F	nt	nt	nt	nt	-2.5	nt
O=C(N/N=C/c1ccccn1)c1sc2ccccc2c1Cl	1.3	35.5	85.6*	18.6	-82.4	nt
CCCC(=O)Nc1ccc2c(c1)OC[C@H](C)N(C(=O)c1ccccc1F)C[C@@H](C)[C@H](OC)CN(C)C2=O	nt	nt	nt	nt	5.9	nt
CC(=O)N(c1ccc(Cl)cc1)c1cn(C(C)=O)c2ccccc12	2.2	0.3	-8.9	3.1	8.9	-2.2
CSc1nnc(NC(=O)c2nc(S(=O)(=O)Cc3ccccc3F)ncc2Cl)s1	12.8	7.3	97.2*	75.0*	-9.6	-76.9
CCC(=O)N(C)C[C@H]1Oc2cc(C#CCN(C)C)ccc2S(=O)(=O)N([C@@H](C)CO)C[C@H]1C	nt	nt	nt	nt	-5.1	nt
Cc1noc(C)c1NC(=O)N(C)C[C@H]1Oc2ccc(NC(=O)CCC(F)(F)F)cc2CC(=O)N([C@H](C)CO)C[C@@H]1C	nt	nt	nt	nt	-1.7	nt
Fc1ccc2[nH]c3c(N4CCc5ccccc5C4)ncnc3c2c1	nt	18.0	58.5*	nt	16.4	nt
O=C(Nc1ccc2c(c1)CCC2)C1CCN(c2c3c(nc4ncnn24)CCC3)CC1	11.4	34.9	35.4	27.5	nt	-28.2
CN1CCN(C(=O)C[C@H]2C[C@@H]3c4cc(NC(=O)Nc5ccc(F)cc5)ccc4O[C@@H]3[C@@H](CO)O2)CC1	nt	nt	nt	nt	-16.2	nt
O=C(NCc1cccs1)c1nc2c(nnn2Cc2ccccc2Cl)c(=O)[nH]1	75.7*	83.0*	96.4*	76.5*	nt	-75.8
CCOc1ccc(N/C=C/C(=O)c2ccccc2)c([N+](=O)[O-])c1	20.4	49.3	85.9*	5.6	90.8*	-4.3
SMILES	EBV LMP1 NFkB	TROY NFkB inh	TWEAK Fn14 block	MITF TRPM1 inh	LGR2 antag	MITF act
O=C(Nc1ccc(CN2CCOCC2)cc1)c1cccc(F)c1	-27.7	-28.5	-3.7	-87.3	5.7	88.1*
O=c1[nH]c(=O)n(C2C[C@H](O)[C@@H](CO)O2)cc1C(F)(F)F (some centres undefined)	34.9	-3.5	-4.5	8.5	-3.4	-7.5
O=C(c1ccccc1)c1ccc2nc(-c3ccc(NC(=O)c4ccccc4Br)cc3)[nH]c2c1	2.6	5.5	-7.4	-25.9	-7.9	27.3
CN1CCN(Cc2cc(Cl)c3cccnc3c2OC(=O)c2cccs2)CC1	10.8	-1.8	-3.4	30.4	12.4	-29.3
O=c1c2ccccc2oc2ccc(NCCCN3CCOCC3)cc12	-14.9	-50.8	-21.8	-128.2	nt	136.8*
C/C(CC(=O)Nc1ccc(N(C)C)cc1)=N\NC(=O)c1ccccc1O	10.5	56.0*	24.1	5.6	-20.5	-4.5
O=C(C[C@H]1CC[C@H]2[C@@H](COC[C@H](O)CN2CC2CCCCC2)O1)NCC1CC1	nt	nt	nt	nt	-8.0	nt
CC1(C)CC=CC(COC(=O)c2ccccc2C(=O)O)C1 (centres undefined)	-9.8	-30.4	95.8*	-16.3	-47.2	12.2
CC(C)(C)c1cc(CN2CCN(CCO)CC2)cc(C(C)(C)C)c1O	-9.3	19.9	1.0	3.8	-12.0	-4.4
CC(C)CC#Cc1ccc([C@@H]2[C@H](CO)N3C(=O)CN(C(=O)c4ccccn4)C[C@@H]23)cc1	nt	nt	nt	nt	10.6	nt
COCc1cc(=O)n2[nH]cc(-c3ccccc3)c2n1	-6.2	21.5	11.8	-9.4	0.5	nt
CCc1ccc2oc(-c3ccc(OC)cc3)cc(=Nc3c(C)n(C)n(-c4ccccc4)c3=O)c2c1	-48.3	55.1*	74.9*	-69.9	82.8*	77.5
N#C/C(=C/c1ccc(Sc2nc3ccccc3[nH]2)o1)c1ccccc1F	10.2	43.5	20.9	5.2	-10.6	-8.0
COc1cc(/C=C2/SC(=S)NC2=O)ccc1OS(=O)(=O)c1ccc(C)cc1	0.6	58.9*	40.1	7.2	nt	-5.2
O=C(C[C@H]1CC[C@H](NS(=O)(=O)c2ccc(F)cc2)[C@H](CO)O1)NC1CCCCC1	nt	nt	nt	nt	-3.5	nt
CCc1ccc(NC(=O)C2C3/C=C\CCCCC32)cc1 (centres undefined)	-29.3	-65.0	-29.2	-89.2	-66.9	94.1*
N#Cc1cc(-c2ccccc2)[nH]c1-c1nccc2ccccc12	24.1	25.2	56.4*	-1.4	-8.1	5.3
C[C@H](CO)N1C[C@H](C)[C@H](CN(C)Cc2ccccn2)Oc2ncc(C3=CCCCC3)cc2C1=O	nt	nt	nt	nt	8.0	nt
O=C(C[C@@H]1C[C@H]2c3cc(NC(=O)NC4CCCC4)ccc3O[C@H]2[C@@H](CO)O1)NCc1ccc(Oc2ccccc2)cc1	nt	nt	nt	nt	-14.1	nt
CC(C)(C)c1ccc(C(=O)O/N=C(\N)c2ccccc2)cc1	56.8*	90.1*	104.7*	68.7*	91.0*	-65.9
Cc1noc(C)c1NC(=O)N(C)C[C@H]1Oc2c(NC(=O)Nc3cccc4ccccc34)cccc2C(=O)N([C@H](C)CO)C[C@H]1C	nt	nt	nt	nt	1.3	nt
CCC(C)(C)c1ccc(OCCCC[n+]2cccc(C)c2)c(C(C)(C)CC)c1	24.1	48.4	76.9*	98.0*	nt	-97.3
